From PubChem
Most compounds without a hit are left out; they make up all but 1.6% or so of the library.
KCNQ2 inh: blocks the rat KCNQ2 potassium channel; O88943; CHO-K1 KCNQ2, FluxOR thallium flux, 20 min; hits give low values; B-score at 10 µM; hit rate 1.1% among 310,000;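 active = fluorescence ratio B-score at most minus 3 library SDs, with starting brightness B-score within 2 library SDs, cut at about -5.5 in these data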
Target sequence (O88943 whole entry, looked up): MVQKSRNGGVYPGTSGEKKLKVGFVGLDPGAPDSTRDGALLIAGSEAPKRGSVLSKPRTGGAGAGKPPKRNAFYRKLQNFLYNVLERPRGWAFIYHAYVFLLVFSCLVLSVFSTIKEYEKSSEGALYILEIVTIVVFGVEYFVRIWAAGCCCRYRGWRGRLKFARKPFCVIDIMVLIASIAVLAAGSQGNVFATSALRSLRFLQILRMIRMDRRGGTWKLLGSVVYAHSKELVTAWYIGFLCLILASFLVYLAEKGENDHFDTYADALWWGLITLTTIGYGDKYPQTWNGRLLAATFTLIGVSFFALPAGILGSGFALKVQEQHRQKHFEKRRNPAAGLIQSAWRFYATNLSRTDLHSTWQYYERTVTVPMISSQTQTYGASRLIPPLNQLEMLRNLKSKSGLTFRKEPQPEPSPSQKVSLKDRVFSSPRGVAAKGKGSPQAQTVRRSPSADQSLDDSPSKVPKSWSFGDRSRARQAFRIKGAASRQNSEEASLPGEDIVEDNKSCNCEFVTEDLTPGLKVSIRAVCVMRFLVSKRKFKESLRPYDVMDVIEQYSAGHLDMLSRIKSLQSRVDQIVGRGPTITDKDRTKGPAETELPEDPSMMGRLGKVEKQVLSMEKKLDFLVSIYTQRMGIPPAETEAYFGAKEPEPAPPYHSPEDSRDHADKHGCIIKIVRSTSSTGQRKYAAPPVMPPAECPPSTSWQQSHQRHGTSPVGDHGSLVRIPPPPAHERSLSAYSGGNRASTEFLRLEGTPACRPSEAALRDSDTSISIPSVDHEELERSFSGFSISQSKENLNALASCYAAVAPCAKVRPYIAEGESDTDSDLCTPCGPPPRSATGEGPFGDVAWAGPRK
KCNQ2 enhance: KCNQ2 (rat) channel potentiation | hit rate 0.54% among 310,000 | CHO-K1 KCNQ2, FluxOR thallium flux fluorescence; hits give high values | AID 2239 | B-score at 10 µM;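 active = fluorescence ratio B-score at least 3 SD of library B-scores, with initial fluorescence B-score within 3 of them, cut at about 5.3 in these data; same plate scores as AID 2156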;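 also: B-score of peak minus minimum over baseline fluorescence ratio after K+ and Tl+ stimulus; positive B-score means potentiation of KCNQ2 with more thallium influx and brighter signal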
Each line names hits and unclear results; the compound was inactive in the other large screens.

Cc1nnc(SCC(=O)Nc2ccccc2)c2ccccc12	none (no result: KCNQ2 enhance)
CCOC(=O)CC/C(=N\NC(N)=O)c1ccc(OC)c(Cl)c1	none (no result: KCNQ2 enhance)
O=C(Cc1ccccc1)Nn1c(-c2ccccc2)nc2ccccc2c1=O	KCNQ2 enhance 8.4
C=CCOC(=O)C1=C(C)N=C2SCCC(=O)N2C1c1ccc(OC(=O)c2ccco2)cc1 (stereo not given)	none (no result: KCNQ2 enhance)
Cc1nnc(NC(=O)CSc2nccn2-c2ccc(F)cc2)s1	none
Cc1cccc(C)c1NC(=O)c1c(-c2ccccc2)noc1C	KCNQ2 inh -5.7
COC(=O)c1cccc(Nc2ncnc3ccc(C)cc23)c1	none (no result: KCNQ2 enhance)
COc1cc(/C=C(\C#N)C(=O)Nc2ccc3c(c2)OCCO3)ccc1O	none (no result: KCNQ2 enhance)
CC(=O)C(Cc1ccccc1)NC(=O)CCl (stereo not given)	none (no result: KCNQ2 enhance)
COc1ccc(C(CNC(=O)c2oc3ccc(F)cc3c2C)N2CCCCC2)cc1 (stereo not given)	KCNQ2 inh -6.3
CCOc1ccc(NC(=O)c2c[nH]n3c(=O)cc(C4CCN(C(=O)OC(C)(C)C)CC4)nc23)cc1	KCNQ2 enhance 8.55
CCCOc1ccccc1NC(=O)c1c(-c2ccccc2)noc1C	KCNQ2 inh -6.1
Cc1ccc(NC(=O)C2Cc3ccccc3CN2C(=O)c2ccccc2)cc1Cl (stereo not given)	KCNQ2 inh -6.08
O=C(NCc1ccccc1)c1nc(S(=O)(=O)Cc2ccccc2)ncc1Cl	none (no result: KCNQ2 enhance)
O=C(c1nn2c(C(F)(F)F)cc(-c3ccccc3)nc2c1Cl)N1CCN2CCCC2C1 (stereo not given)	none (no result: KCNQ2 enhance)
CCOC(=O)N1CCN(c2nc(-c3ccccc3)c3cc(C)ccc3n2)CC1	none (no result: KCNQ2 enhance)
CC(C)Oc1cc(C(=O)NC2CCCCC2)c2ccccc2n1	KCNQ2 inh -6.03
Cc1occc1C(=O)Nc1ccccc1C(=O)O	none (no result: KCNQ2 enhance)
COC(=O)c1ccccc1NC(=O)c1cn(-c2ccc(C)c(C)c2)c(=O)c2ccccc12	none (no result: KCNQ2 enhance)
COc1ccc(N(C)S(=O)(=O)c2cccc(C(=O)Nc3cc(OC)ccc3OC)c2)cc1	none (no result: KCNQ2 enhance)
C/C(=N\NC(=O)COc1ccccc1[N+](=O)[O-])c1cccc(NC(=O)c2ccncc2)c1	none
COc1ccccc1CN1CCNC(=O)C1CC(=O)N(C)Cc1nc(C)cs1 (stereo not given)	none (no result: KCNQ2 enhance)
O=C(NCCc1ccc(Cl)cc1Cl)c1cncc(Br)c1	none (no result: KCNQ2 enhance)
CNS(=O)(=O)c1cn(CC(=O)NCc2ccccc2OC)cc1S(=O)(=O)NC	none
O=C1[C@H]2[C@H](C=CC[C@H]2C(=O)N2CCOCC2)CCN1Cc1ccccc1	none
C#CCOc1c(/C=C\c2nc(O)c([N+](=O)[O-])c(=O)[nH]2)cc(Br)cc1OC	none (no result: KCNQ2 enhance)
COCCN(C(=O)CCC(=O)Nc1ccccn1)C(C(=O)NCCC(C)C)c1ccc(C)cc1 (stereo not given)	none (no result: KCNQ2 enhance)
CCCN(CC(=O)Nc1ccccc1C)C(=O)C1CCN(c2ncnc3sc(C)c(C)c23)CC1	KCNQ2 inh -6.8
CCC(=O)N(CCC(c1ccco1)c1ccccc1OC)Cc1cccs1 (stereo not given)	none (no result: KCNQ2 enhance)
CCCC1=Nc2cc(C(=O)N3CCN(c4ccccn4)CC3)ccc2Sc2ccc(C)cc21	KCNQ2 inh -5.7
O=C(N/N=C/c1ccccc1[N+](=O)[O-])c1ccc(COc2ccccc2-c2ccccc2)cc1	none (no result: KCNQ2 enhance)
CC1CN(C(=O)c2ccc(COc3ccc(C(C)C)cc3)o2)CC(C)O1 (stereo not given)	none (no result: KCNQ2 enhance)
CCOc1cc(C)cc2oc(=O)cc(-c3ccccc3)c12	none (no result: KCNQ2 enhance)
COc1cccc(CNc2cc(C)ccn2)c1O	none
COc1ccc(OC)c(C2=NS(=O)(=O)N(C)C(C(=O)Nc3ccc(F)cc3F)=C2)c1	none
CC1CCc2sc(NC(=O)C3CC(Cl)=CCC3C(=O)O)c(C#N)c2C1 (stereo not given)	none
O=S(=O)(Nc1nc2c(s1)CCCC2)c1ccc2ccccc2c1	none
COc1ccc(OC)c(NC(=O)c2c3c(nc4ccccc24)CCC3)c1	KCNQ2 inh -6.1
Cc1ccc2cc(/C=C(\C#N)C(N)=O)c(N3CCCCC3)nc2c1	none (no result: KCNQ2 enhance)
O=C(CSc1nnc(-c2ccc(Cl)cc2)n1Cc1ccco1)Nc1ccc2c(c1)OCCO2	none
CC(C)(C)c1ccc(-c2ncccc2O)cc1	none (no result: KCNQ2 enhance)
Cc1ccccc1CN1CCC(CNC(=O)C2CCCN(c3ncnc4c3nc3n4CCCCC3)C2)CC1 (stereo not given)	none (no result: KCNQ2 enhance)
Cc1cccc(OCC(=O)Nc2ccccc2N2CCCCC2)c1	none (no result: KCNQ2 enhance)
CCN(CC)c1ccc(C(=O)OCC(=O)Nc2ccccc2-c2ccccc2)cc1	KCNQ2 inh -6.5
Cc1sc2nc(SCc3nc(-c4ccccc4)no3)n(-c3ccccc3)c(=O)c2c1C	KCNQ2 inh -9.03
Cc1ccccc1NC(=O)Cc1nc(COC(=O)c2cc(Cl)ccc2O)cs1	none (no result: KCNQ2 enhance)
CCCC/C=C/C(NC(=O)CCc1ccccc1)c1ccccc1 (stereo not given)	none (no result: KCNQ2 enhance)
CCc1cccc(C)c1NC(=O)c1cccc(N(C)C)c1	KCNQ2 inh -6.9
CSc1ccccc1-c1nc(-c2ccncc2)no1	none (no result: KCNQ2 enhance)
COc1ccsc1NC(=O)OCc1ccc(Cl)cc1	none (no result: KCNQ2 enhance)
O=C(COC(=O)/C=C/c1cccs1)NC1CC1	none
CCOC(=O)c1ccccc1NC(=O)c1cn(-c2ccc(C)c(C)c2)c(=O)c2ccccc12	KCNQ2 inh -6.4
CCOC(=O)C1CCCN(C(=O)c2cc(Nc3ccc(OC)c(OC)c3)nc3ccccc23)C1 (stereo not given)	none (no result: KCNQ2 enhance)
Cn1c(SCC(=O)Nc2nccs2)nnc1-c1ccco1	none (no result: KCNQ2 enhance)
COc1ccccc1-c1ccc(SCc2cccc(C)c2)nn1	KCNQ2 inh -6.2
COc1ccc(CCNC(=O)C(=O)NCc2cccs2)cc1OC	none
Cc1cc(C(N)=O)nn1-c1c(Cl)cc(Cl)cc1Cl	none
Cc1cccc(Oc2c(C=O)c3ccccc3n2C)c1	KCNQ2 inh -6.5
CC(=O)N1CCN(c2ccccc2NC(=O)COc2cc(C)ccc2C(C)C)CC1	KCNQ2 inh -7.76
CC(NC(=O)/C=C/c1ccccc1[N+](=O)[O-])C1CC2CCC1C2 (stereo not given)	KCNQ2 inh -6.2
CN1CCN(S(=O)(=O)c2cccc(C(=O)Nc3ccccc3N3CCCCC3)c2)CC1	KCNQ2 inh -6
CCOC(=O)c1ccc(Oc2cc(C)nc(Cl)n2)cc1	none
CCOC(=O)c1c(C)nn(-c2ccc(NC(=O)CSCC(=O)O)cc2)c1C	none (no result: KCNQ2 enhance)
COc1ccccc1CCNC(=O)c1ccc(Br)s1	KCNQ2 inh -6.3
CC(C)CCN1C(Nc2ccccc2)=NC[C@@H]1Cc1ccccc1	none (no result: KCNQ2 enhance)
Cc1ccccc1N/C(SCc1ccc(Cl)cc1)=C(/C#N)C(=O)NCc1ccco1	KCNQ2 inh -7
O=C(Nc1nnc(SCc2ccc(F)cc2)s1)c1cccnc1Cl	none (no result: KCNQ2 enhance)
Cc1ccc(CNC(=O)C2CCC(=O)N(Cc3cccc(C(F)(F)F)c3)C2)o1 (stereo not given)	none (no result: KCNQ2 enhance)
CC(=O)c1cc2c(cc1NC(=O)Nc1cccc(Cl)c1)OCCO2	KCNQ2 inh -6.3
CCOC(=O)C1(CCOc2ccccc2)CCN(Cc2cccc3nonc23)CC1	KCNQ2 inh -6.2
CN1c2ccccc2C(C)(C)C12CC(CCl)=NO2 (stereo not given)	none
O=C(COc1ccc(Br)cc1)N1CCc2ccccc2C1	KCNQ2 inh -6.5
Cc1cccc(C(=O)Nc2nnc(C3=COCCO3)o2)c1	KCNQ2 enhance 17.6
Cc1ccc(C)c(N2CC(C(=O)Nc3cc(C)on3)CC2=O)c1 (stereo not given)	none (no result: KCNQ2 enhance)
O=C(Nc1c2c(nn1-c1ccccc1)CS(=O)(=O)C2)c1cc2ccccc2o1	none (no result: KCNQ2 enhance)
